Assay outcomes (PubChem BioAssay)
Most compounds without a hit are left out; they make up all but 2.9% or so of the library.
POLK inh – DNA polymerase kappa (human) inhibition. Q9UBT6. purified Pol kappa, fluorescent DNA synthesis assay, 10 min. Potency, µM (highest dose often 107 µM), for the others: top-dose activity, negative = inhibition, usual class: inhibitors. 0.53% of 400,000 active. AID 588579; further: potency means the concentration at half of the fitted maximal effect; on the % scale 0 is the no-effect control and ±100 the full control effect
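Pol kappa 10 nM + cpd, 15 min RT; start w/ substrate 50 nM final; fluorescence kinetic read, 0 and 10 min. Neg ctrl: buffer, no enzyme.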
POLH inh – blocks human DNA polymerase eta activity | recombinant Pol eta, fluorescent DNA replication assay | Potency, µM (series often up to 114 µM), without a hit: top-dose activity change, negative = inhibition, usual class: inhibitors | Q9Y253 | 1.2% of 390,000 active; further: potency means the concentration at half of the fitted maximal effect; on the % scale 0 is the no-effect control and ±100 the full control effect
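Fluorescent replication assay: 50 nM final substrate added after a 15 min room-temperature compound preincubation with 10 nM enzyme. Signal taken at 0 min and again at 10 min.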
PI5P4Ka inh – inhibitors of human PI5P4K alpha; P48426; PI5P4Kalpha enzyme, ADP-Glo luminescence, 60 min; stronger effect = lower value; max response, %; 1.2% of 330,000 active; AID 652105; active means max response of -50% or lower; inconclusive means between -30% and -50%; inactive means -30% or higher; further: value at the top dose of about 77 µM; on the % scale 0 is the no-effect control and ±100 the full control effect
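Human PI5P4Kalpha with substrate in 0.038 M HEPES pH 7.4, 0.28 mM EGTA, 0.1% CHAPS, 5% DMSO; reaction started with 5 microM ATP (final), 60 min at room temperature. ADP formed read by ADP-Glo luminescence.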
POLI inh – inhibitors of human DNA polymerase iota; Potency, µM (titrated, usually from 115 µM), inactives show at the top dose activity, negative = inhibition, most hits filed as inhibitors; 1% of 390,000 active; Pol iota fluorescent replication assay, 10 min; AID 588590; Q9UNA4; further: potency means the concentration at half of the fitted maximal effect
Target sequence (Q9UNA4 whole entry, looked up): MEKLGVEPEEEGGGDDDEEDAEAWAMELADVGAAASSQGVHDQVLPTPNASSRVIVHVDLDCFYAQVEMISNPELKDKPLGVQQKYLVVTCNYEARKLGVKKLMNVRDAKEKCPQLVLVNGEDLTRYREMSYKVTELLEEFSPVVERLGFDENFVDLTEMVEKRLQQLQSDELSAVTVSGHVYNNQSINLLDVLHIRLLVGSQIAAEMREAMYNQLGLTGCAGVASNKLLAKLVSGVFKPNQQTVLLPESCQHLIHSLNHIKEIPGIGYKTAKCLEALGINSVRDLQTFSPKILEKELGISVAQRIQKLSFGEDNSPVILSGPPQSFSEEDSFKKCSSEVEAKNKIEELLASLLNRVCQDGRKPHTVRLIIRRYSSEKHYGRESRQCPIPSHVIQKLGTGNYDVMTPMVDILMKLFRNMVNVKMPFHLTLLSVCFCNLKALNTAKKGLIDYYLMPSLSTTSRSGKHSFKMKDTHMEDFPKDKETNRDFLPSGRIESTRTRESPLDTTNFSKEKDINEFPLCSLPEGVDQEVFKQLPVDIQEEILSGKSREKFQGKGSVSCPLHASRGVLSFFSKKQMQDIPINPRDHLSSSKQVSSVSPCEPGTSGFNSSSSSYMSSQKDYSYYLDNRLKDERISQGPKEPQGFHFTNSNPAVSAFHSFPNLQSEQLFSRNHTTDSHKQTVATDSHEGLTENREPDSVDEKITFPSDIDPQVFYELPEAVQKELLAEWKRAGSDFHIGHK
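Pol iota at 10 nM preincubated 15 min with compounds at room temperature; reaction started with fluorescent substrate, 50 nM final. Fluorescence read kinetically at 0 and 10 min; buffer-only wells as negative control.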
ALOX12 inh – ALOX12 (human) lipoxygenase inhibition. 1.1% of 580,000 active. purified 12hLO, xylenol orange hydroperoxide absorbance. Potency, µM (doses to about 108 µM), without a hit: at the highest dose activity change, negative = inhibition, usual class: inhibitors; further: potency means the concentration at half of the fitted maximal effect; on the % scale 0 is the no-effect control and ±100 the full control effect
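Purified human 12hLO at 150 nM in 25 mM Hepes, 0.01% Triton X-100, pH 7.0, preincubated 15 min at room temperature with compound. Reaction started with 40 uM arachidonic acid, 30 min at room temperature. Hydroperoxide measured by Fe-xylenol orange, 573/405 nm absorbance ratio.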
Pol beta inh – blocks human DNA polymerase beta activity; Pol beta primer extension/strand displacement, fluorescence kinetic; Potency, µM (highest dose often 114 µM), without a hit: at the top dose activity change, negative = inhibition, hits mostly inhibitors; 1.3% of 340,000 active; further: potency means the concentration at half of the fitted maximal effect; on the % scale 0 is the no-effect control and ±100 the full control effect
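Kinetic readout of DNA synthesis with strand displacement by Pol beta. Compound and 10 nM enzyme sit 15 min at room temperature; 50 nM substrate starts the reaction, read immediately and at 10 min.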
* hit, by the source's call; ? = inconclusive; . = not tested or not shown; [ ] = remark or other dose. Unless noted, the call rests on the fitted dose curve; in most records, active means well fitted inhibition curve with a large enough effect; inconclusive means small, poorly fitted or top-dose-only effect, or another doubt; inactive means no such curve, though single readings can be large or run the other way.

SMILES	POLK inh	POLH inh	PI5P4Ka inh	POLI inh	ALOX12 inh	Pol beta inh
O=C(O)c1ccccc1-n1ncc2c1/C(=C/c1ccc(Cl)cc1)CC2	.	.	.	.	-3%	40µM*
CC(CCc1ccccc1)NC(=O)Cn1ncc2c3ccccc3n(Cc3ccccc3)c2c1=O (centres undefined)	-6%	-4%	.	0%	-23%	35%
COc1cc(C(=O)N(Cc2nc3ccccc3c(=O)[nH]2)C(C)C)cc(Cl)c1OCC(N)=O	.	.	.	.	13%	.
CC(C)NC(=O)NC(=O)COC(=O)c1cc2c(s1)CCC2	.	.	.	.	-63%	.
Cc1cccc(N2CCN(C(=O)CNC(=O)NCc3ccc(F)cc3)CC2)c1C	.	.	.	.	-2%	.
COc1ccc(O)c(/C=N/NC(=O)c2cccc(N3CCCC3=O)c2)c1	0%	-9%	0	?	0%	18%
O=Cc1[nH]c2ccccc2c1N(C(=O)CCl)c1ccc([N+](=O)[O-])cc1	0%	-13%	-2	7%	40µM*	-2%
O=c1c2ccccc2oc2cc(O)c(C3COCC(CO)C(O)C(O)C3O)c(O)c12 (centres undefined)	2.5µM*	.	.	.	.	.
O=C1/C(=C/c2cccnc2)SC(=S)N1NS(=O)(=O)c1ccccc1	-12%	-15%	?	82%	?	20%
Cc1nc(NC(N)=S)sc1C(=O)Nc1ccccc1	-5%	-14%	.	13%	?	1%
COC(CN(C)C(=O)c1cc(Nc2ccc(C)c(C)c2)nc2ccccc12)OC	.	.	.	.	-4%	.
Cc1ccc(/C=C/C(=O)O)cc1S(=O)(=O)Nc1ccccc1C(=O)O	-16%	45µM*	-53*	60%	?	?
CN1CCCCCC(O)c2cc(C(=O)N3CCN(Cc4ccccc4)CC3)ccc21 (centres undefined)	.	.	.	.	-5%	.
COc1ccc(CNC(=S)NC(C)CCc2ccccc2)cc1 (centres undefined)	-2%	-27%	5	25%	40µM*	14%
Cc1cc(N2CCCCC2)nc2ccc(NC(=O)c3ccc(F)cc3)cc12	-3%	-7%	.	?	?	12%
COc1ccccc1C(=O)Nc1nnc(SCc2cc(=O)c3cc(Cl)ccc3[nH]2)s1	-7%[60.1 µM]	-8%	.	-22%	?	4µM*
Cc1ccc(S(=O)(=O)N2CCN(Cc3cc(=O)oc4cc(O)c(Cl)cc34)CC2)cc1	.	.	.	.	45µM*	.
CCc1nnc(NS(=O)(=O)c2ccc(NC(=S)NC(=O)/C=C/c3ccc(OC)cc3)cc2)s1	?	-11%	-10	45µM*	-28%	-8%
Cc1cc(NC(=O)CN2CCCCCCC2)no1	-12%[60.1 µM]	-2%	.	9%	?	-6%
O=C1CC(c2ccc3c(c2)OCO3)c2cc(O)ccc2O1 (centres undefined)	32µM*	.	.	.	.	.
CC(=O)c1c(C)[nH]c(C(=O)COc2ccc3ccc(=O)oc3c2)c1C	-34%	35µM*	3	?	?	.
O=C(OCC(=O)N1CCCCC1)c1cc2ccccc2cc1O	-10%	-14%	2	8%	7%	3%
CCc1cccc(NC(=O)N2CCc3c(c4cc(F)ccc4n3C)C2)c1	.	.	.	.	127%	.
COc1cccc(NC(=O)NNC(=O)CCc2ccc(O)c(O)c2)c1	25µM*	-5%	0	40µM*	?	42%
CC1CCN(c2ccc(NC(=O)c3ccc([N+](=O)[O-])o3)cc2)CC1	1%	-9%	9	-9%	?	.
CC(=O)Nc1cccc(NC(=O)CCn2cnc3cc(C)c(C)cc32)c1	-32%	?	1	?	-9%	25µM*
CC(C)[C@H](NC(=O)C1CCC(CNC(=O)[C@@H]2CCCN2C(=O)OC(C)(C)C)CC1)C(=O)O (some centres undefined)	4%	-23%	3	-4%	2%	-1%
Cc1ccc(NC(=O)c2nnc(C(=O)N3CCC(CC(=O)N4CCCCC4)CC3)s2)cc1	.	.	.	.	66%	.
CC(NC(=O)c1ccc(Br)o1)C12CC3CC(CC(C3)C1)C2 (centres undefined)	.	.	.	.	-11%	.
S=C(Nc1ccccc1Oc1ccccc1)Nc1cccc(Cl)c1Cl	-15%	-15%	-6	19%	35µM*	47%
